Reference: PubChem BioAssay (Tox21)
“And” between values parts separate entries of the source, which are not always exact repeats. Equal values may be shown once. Inconclusive results are not listed. Some structures have more than one record in an assay (separate samples or runs), and their calls can disagree. The source made the active and inactive calls. Unless noted, calls come from the whole dose curve; as a rule, active = well fitted curve in the direction sought with a large enough effect in the repeat runs; inconclusive = weak or mixed curves; inactive = no such curve, though single readings can be large; an effect the other way counts as inactive or inconclusive.

What was measured:
[1] = test system: thyroid hormone receptor (rat, GH3 cells); test: qHTS assay to identify small molecule agonists of the thyroid receptor (TR) signaling pathway (AID 743066; calls by dose curve)
[2] = target: Estrogen receptor (Homo sapiens) (UniProt P03372); test: qHTS assay to identify small molecule antagonists of the estrogen receptor alpha (ER-alpha) signaling pathway (AID 743069; active = well fitted curve in the direction sought with a large enough effect in the signal ratio in the repeat runs, not every such curve was filed as active; the % refers to the signal ratio)
How it was run: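 Compound effects are measured against 17beta-estradiol stimulation in HEK293 cells with a UAS-controlled beta-lactamase reporter for ER-alpha. Exposure lasts 18 hr at 37C; LiveBLAzer B/G FRET substrate follows for 2 hr at room temperature.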

[3] = qHTS assay to identify small molecule antagonists of the estrogen receptor alpha (ER-alpha) signaling pathway - cell viability counter screen (AID 743074; calls by dose curve;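 note: HEK293 cells carrying ER-alpha-UAS-bla reporter stimulated with 17beta-estradiol; nearly all actives have a fitted effect of over 45% in size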; note: potency is the fitted concentration of half-maximal effect)
[4] = target: Estrogen receptor (Homo sapiens) (UniProt P03372); test: qHTS assay to identify small molecule agonists of the estrogen receptor alpha (ER-alpha) signaling pathway (AID 743075; calls by dose curve)
[5] = target: Estrogen receptor (Homo sapiens) (UniProt P03372); test: qHTS assay to identify small molecule agonists of the estrogen receptor alpha (ER-alpha) signaling pathway using the BG1 cell line (AID 743079); note: nearly all actives have a fitted effect of over 20% in size; note: potency is the fitted concentration of half-maximal effect
[6] = qHTS assay to identify small molecule antagonists of the estrogen receptor alpha (ER-alpha) signaling pathway using the BG1 cell line (AID 743080; calls by dose curve;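 note: BG1 cells stimulated with 17beta-estradiol alongside compound; nearly all actives have a fitted effect of over 25% in size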; note: potency is the fitted concentration of half-maximal effect)
How it was run: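 BG1-Luc-4E2 cells (endogenous full-length ER-alpha, stable 4×ERE-luciferase) were starved 5 days in phenol-red-free medium with 10% charcoal-stripped FBS, plated 24 h, then given compound plus 17beta-estradiol for 21.5 h at 37 C; ONE-Glo luminescence read after 30 min.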

[7] = qHTS assay to identify small molecule antagonists of the estrogen receptor alpha (ER-alpha) signaling pathway using the BG1 cell line - cell viability counter screen (AID 743081);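 note: compound given together with 17beta-estradiol as the ER stimulus; nearly all actives have a fitted effect of over 45% in size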; note: potency is the fitted concentration of half-maximal effect
[8] = target: Aromatase (Homo sapiens) (UniProt P11511); test: qHTS assay to identify aromatase inhibitors (AID 743083); note: nearly all actives have a fitted effect of over 55% in size; note: potency is the fitted concentration of half-maximal effect
[9] = qHTS assay to identify aromatase inhibitors - cell viability counter screen (AID 743084);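 note: cells stimulated with testosterone during compound exposure; nearly all actives have a fitted effect of over 55% in size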; note: potency is the fitted concentration of half-maximal effect
[10] = target: Aryl hydrocarbon receptor (Homo sapiens) (UniProt P35869); test: qHTS assay to identify small molecule that activate the aryl hydrocarbon receptor (AhR) signaling pathway (AID 743085); note: nearly all actives have a fitted effect of over 15% in size; note: potency is the fitted concentration of half-maximal effect;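 for activation: HG2L7.5c1 human HepG2 liver cells with stably integrated DRE-driven firefly reporter; series mostly up to about 70 µM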
How it was run: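 AhR agonist activity is inferred from enhanced light output of a DRE-controlled firefly luciferase reporter in HepG2 cells, measured with ONE-Glo following 24 h treatment at 37C.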

[11] = qHTS assay to identify small molecule that activate the aryl hydrocarbon receptor (AhR) signaling pathway - cell viability counter screen (AID 743086); note: nearly all actives have a fitted effect of over 45% in size; note: potency is the fitted concentration of half-maximal effect
How it was run: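 Cytotoxicity counter screen: CellTiter-Fluor signal (30 min, 37 C) in 4000 HepG2 cells/well carrying the DRE-luciferase reporter, following 24 h compound exposure at 37 C.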

[12] = target: Peroxisome proliferator-activated receptor gamma (Homo sapiens) (UniProt P37231); test: qHTS assay to identify small molecule agonists of the peroxisome proliferator-activated receptor gamma (PPARg) signaling pathway (AID 743094; active = well fitted activation curve with a large enough effect in the signal ratio in the repeat runs, not every such curve was filed as active; the % refers to the signal ratio; note: potency is the fitted concentration of half-maximal effect)
How it was run: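 Quantitative HTS agonist mode: stable HEK293H line with UAS-beta-lactamase reporter under PPARg control, 17 h compound exposure at 37C, fluorescence after 1 h FRET substrate loading at room temperature.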

[13] = qHTS assay to identify small molecule antagonists of the thyroid receptor (TR) signaling pathway (AID 743065); note: nearly all actives have a fitted effect of over 55% in size; note: potency is the fitted concentration of half-maximal effect
How it was run: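 Antagonism measured as loss of luciferase signal in GH3 cells stably carrying a TRE-luciferase reporter, co-treated with compound and T3 (1 nM final) for 23.5 h at 37 C. Viability was read in the same well by CellTiter-Fluor.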

[14] = qHTS assay to identify small molecule antagonists of the peroxisome proliferator-activated receptor gamma (PPARg) signaling pathway - cell viability counter screen (AID 743194); note: nearly all actives have a fitted effect of over 55% in size; note: potency is the fitted concentration of half-maximal effect
How it was run: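 Viability was measured as CellTiter-Glo luminescence in GeneBLAzer PPARg UAS-bla HEK293H cells. These cells had been exposed 17 h at 37 C to compounds together with rosiglitazone at 50 nM final, with the beta-lactamase readout taken in the same wells.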

[15] = qHTS assay for small molecule agonists of the antioxidant response element (ARE) signaling pathway - cell viability counter screen (AID 743203; calls by dose curve; note: nearly all actives have a fitted effect of over 55% in size; note: potency is the fitted concentration of half-maximal effect)
How it was run: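 Seeded at 2,000 cells/well, ARE-bla HepG2 cells were incubated 5 hrs before compound addition. After 16 hrs of treatment at 37C with 5% CO2, CellTiter-Glo reagent was added and luminescence read 30 min later.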

[16] = qHTS assay to identify small molecule agonists of the peroxisome proliferator-activated receptor delta (PPARd) signaling pathway - cell viability counter screen (AID 743211)
How it was run: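 qHTS cell viability: PPARd-bla HEK293H; 17 h cpd, 37C; CellTiter-Glo, luminescence at 30 min RT.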

[17] = qHTS assay for small molecule agonists of the antioxidant response element (ARE) signaling pathway (AID 743202; active = well fitted activation curve with a large enough effect in the signal ratio in the repeat runs, not every such curve was filed as active; the % refers to the signal ratio; note: potency is the fitted concentration of half-maximal effect)
How it was run: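 An ARE-responsive beta-lactamase gene stably integrated in HepG2 cells serves as reporter. After 5 h plating and 16 h compound incubation at 37 C, fluorescence of the B/G FRET substrate was measured.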

Measured: Potency

Chain of Peroxisome proliferator-activated receptor gamma (Homo sapiens) (P37231 whole entry, looked up): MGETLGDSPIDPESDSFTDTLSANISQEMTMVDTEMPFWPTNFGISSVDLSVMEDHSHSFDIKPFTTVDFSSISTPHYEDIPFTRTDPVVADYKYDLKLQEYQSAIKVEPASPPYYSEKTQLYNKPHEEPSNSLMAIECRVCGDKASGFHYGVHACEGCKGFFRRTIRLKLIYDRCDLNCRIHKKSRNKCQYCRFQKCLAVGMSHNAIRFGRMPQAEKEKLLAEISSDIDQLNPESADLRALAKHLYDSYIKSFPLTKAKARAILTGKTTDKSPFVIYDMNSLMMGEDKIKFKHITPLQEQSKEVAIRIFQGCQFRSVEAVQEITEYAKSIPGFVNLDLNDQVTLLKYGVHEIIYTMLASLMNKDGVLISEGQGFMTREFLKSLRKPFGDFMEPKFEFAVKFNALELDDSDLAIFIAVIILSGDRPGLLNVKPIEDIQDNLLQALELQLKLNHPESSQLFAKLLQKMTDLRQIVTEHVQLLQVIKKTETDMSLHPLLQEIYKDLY
Chain of Estrogen receptor (Homo sapiens) (P03372 whole entry, looked up): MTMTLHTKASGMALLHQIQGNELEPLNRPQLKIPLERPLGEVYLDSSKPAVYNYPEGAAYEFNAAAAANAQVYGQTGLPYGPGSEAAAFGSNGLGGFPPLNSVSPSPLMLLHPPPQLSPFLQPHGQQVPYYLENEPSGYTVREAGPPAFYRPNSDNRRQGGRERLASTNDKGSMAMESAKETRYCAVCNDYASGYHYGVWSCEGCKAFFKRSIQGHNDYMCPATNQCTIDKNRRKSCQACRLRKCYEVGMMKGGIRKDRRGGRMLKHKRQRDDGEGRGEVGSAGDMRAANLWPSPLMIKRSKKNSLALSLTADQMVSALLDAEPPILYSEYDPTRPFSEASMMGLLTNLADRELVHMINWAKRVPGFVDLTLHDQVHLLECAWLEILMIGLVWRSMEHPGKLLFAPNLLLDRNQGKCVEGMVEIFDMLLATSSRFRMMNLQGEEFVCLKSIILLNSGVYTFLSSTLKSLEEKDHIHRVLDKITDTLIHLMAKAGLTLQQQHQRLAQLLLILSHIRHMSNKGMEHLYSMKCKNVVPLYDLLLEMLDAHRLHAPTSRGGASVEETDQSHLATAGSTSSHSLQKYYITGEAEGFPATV
Chain of Aryl hydrocarbon receptor (Homo sapiens) (P35869 whole entry, looked up): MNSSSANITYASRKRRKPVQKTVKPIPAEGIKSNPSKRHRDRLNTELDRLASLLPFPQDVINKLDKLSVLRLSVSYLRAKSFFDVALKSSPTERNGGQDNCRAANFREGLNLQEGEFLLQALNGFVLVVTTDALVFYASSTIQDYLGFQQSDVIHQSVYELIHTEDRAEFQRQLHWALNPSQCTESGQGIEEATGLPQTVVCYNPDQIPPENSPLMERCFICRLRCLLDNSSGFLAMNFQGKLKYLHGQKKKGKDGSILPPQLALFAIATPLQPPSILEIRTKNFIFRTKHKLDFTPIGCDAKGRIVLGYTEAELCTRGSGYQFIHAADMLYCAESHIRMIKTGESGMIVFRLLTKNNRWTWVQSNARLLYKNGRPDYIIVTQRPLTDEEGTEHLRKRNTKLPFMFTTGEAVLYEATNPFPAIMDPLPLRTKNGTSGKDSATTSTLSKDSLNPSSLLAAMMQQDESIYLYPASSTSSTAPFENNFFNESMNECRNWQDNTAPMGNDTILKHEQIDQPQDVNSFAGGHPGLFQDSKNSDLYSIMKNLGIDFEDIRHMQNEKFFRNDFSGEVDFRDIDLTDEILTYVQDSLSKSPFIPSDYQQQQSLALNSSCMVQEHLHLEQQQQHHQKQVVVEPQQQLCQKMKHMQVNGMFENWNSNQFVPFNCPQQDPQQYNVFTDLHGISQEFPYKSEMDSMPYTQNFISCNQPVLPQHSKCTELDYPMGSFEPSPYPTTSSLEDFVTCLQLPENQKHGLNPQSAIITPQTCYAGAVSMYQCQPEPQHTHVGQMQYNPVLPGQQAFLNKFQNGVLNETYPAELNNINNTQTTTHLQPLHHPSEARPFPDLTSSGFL
Chain of Aromatase (Homo sapiens) (P11511 whole entry, looked up): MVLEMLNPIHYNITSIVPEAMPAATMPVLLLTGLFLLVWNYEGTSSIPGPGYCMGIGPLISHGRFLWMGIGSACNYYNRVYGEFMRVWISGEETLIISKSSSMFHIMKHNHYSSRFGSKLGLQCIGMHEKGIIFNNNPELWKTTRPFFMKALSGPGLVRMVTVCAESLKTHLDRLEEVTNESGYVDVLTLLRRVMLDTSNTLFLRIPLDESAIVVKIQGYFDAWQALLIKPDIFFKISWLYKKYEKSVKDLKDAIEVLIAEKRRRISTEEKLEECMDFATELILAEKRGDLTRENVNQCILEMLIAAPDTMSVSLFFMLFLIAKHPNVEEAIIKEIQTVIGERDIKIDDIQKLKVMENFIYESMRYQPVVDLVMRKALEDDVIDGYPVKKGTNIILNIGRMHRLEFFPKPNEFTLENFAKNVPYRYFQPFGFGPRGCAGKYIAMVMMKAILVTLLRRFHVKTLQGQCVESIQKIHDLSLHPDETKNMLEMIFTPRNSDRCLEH

C/C=C/C1=C(C(=O)O)N2C(=O)[C@@H](NC(=O)[C@H](N)c3ccc(O)cc3)[C@H]2SC1
not listed: [11] | [12] | [13] | [14] | [15] | [16] | [17]
inactive: all other assays above

CN[C@H](CC(C)C)C(=O)N[C@H]1C(=O)N[C@@H](CC(N)=O)C(=O)N[C@H]2C(=O)N[C@H]3C(=O)N[C@H](C(=O)N[C@@H](C(=O)O)c4cc(O)cc(O)c4-c4cc3ccc4O)[C@H](O)c3ccc(c(Cl)c3)Oc3cc2cc(c3O[C@@H]2O[C@H](CO)[C@@H](O)[C@H](O)[C@H]2O[C@H]2C[C@](C)(N)C(O)[C@H](C)O2)Oc2ccc(cc2Cl)[C@H]1O (stereo partly drawn)
not listed: [13] | [14] | [15] | [16] | [17]
inactive: all other assays above

NCc1cccc(C2CCN(C(=O)c3ccc(C#Cc4ccccc4F)o3)CC2)c1
active: [13] 7.7 µM | [3] 54.9 µM | [8] 68.6 µM | [9] 61.1 µM | [14] 19.5 µM | [15] 48.6 µM | [16] 21.9 µM
inactive: [1] | [4] | [10] | [12]

CCc1cn([C@H]2C[C@H](O)[C@@H](CO)O2)c(=O)[nH]c1=O
inactive: [13] | [1] | [3] | [7] | [8] | [9] | [11] | [12]

CC(C)(C)c1ccc2c(S(=O)(=O)O)c(C(C)(C)C)ccc2c1
active: [12] 9.52 µM
not listed: [13] | [14] | [15] | [16] | [17]
inactive: all other assays above

C[C@@H]1C(=O)NC2=Nc3cccc(Cl)c3CN21
inactive: [13] | [1] | [3] | [7] | [8] | [9] | [10] | [11] | [12]

CC[C@@]1([C@@H]2O[C@@H]([C@H]3O[C@@](O)(CO)[C@H](C)C[C@@H]3C)C[C@@H]2C)CC[C@H]([C@]2(C)CC[C@]3(C[C@H](O)[C@@H](C)[C@@H]([C@@H](C)[C@@H](OC)[C@H](C)C(=O)O)O3)O2)O1 (stereo in doubt)
18.8 µM (active) and inactive: [7]
active: [13] 376 nM and 266 nM
inactive: [4] | [5] | [8] | [9] | [10]

CC(C)OC(=O)Nc1ccc2nc(-c3cscn3)[nH]c2c1
inactive: [1] | [3] | [4] | [8] | [9] | [11] | [12]
active: [13] 3.76 µM | [5] 2.11 µM | [10] 6.68 µM

O=C(O)c1cc(O)c2c(c1)[C@H]([C@H]1c3cc(C(=O)O)cc(O)c3C(=O)c3c(O[C@@H]4O[C@H](CO)[C@@H](O)[C@H](O)[C@H]4O)cccc31)c1cccc(O[C@@H]3O[C@H](CO)[C@@H](O)[C@H](O)[C@H]3O)c1C2=O
inactive: [13] | [1] | [3] | [7] | [8] | [9] | [10] | [11] | [12]

CO[C@H]1C[C@@H]2CC[C@@H](C)[C@@](O)(O2)C(=O)C(=O)N2CCCC[C@H]2C(=O)O[C@H]([C@H](C)C[C@@H]2CC[C@@H](O)[C@H](OC)C2)CC(=O)[C@H](C)C=C(C)[C@@H](O)[C@@H](OC)C(=O)[C@H](C)C[C@H](C)/C=C/C=CC=C1C
inactive: [4] | [10]
active: [13] 15 µM | [3] 23.9 µM | [6] 3.8 nM and 7.5 nM | [7] 23.7 µM and 3.76 µM | [8] 2.11 µM | [9] 23.7 µM and 26.6 µM | [11] 13.3 µM and 26.6 µM

CC1=C(/C=C/C(C)=C/C=C/C(C)=C/C=C/C=C(C)/C=C/C=C(C)/C=C/C2=C(C)CCCC2(C)C)C(C)(C)CCC1
not listed: [2] | [14] | [15] | [16] | [17]
inactive: all other assays above

OCl
not listed: [2] | [14] | [15] | [16] | [17]
inactive: all other assays above

CCCCC/C=C\C=C\C(=O)OCC
active: [13] 28.4 µM | [9] 56.8 µM
inactive: [3] | [4] | [5] | [7] | [11]

CCN(CC)C(=O)c1cccnc1
inactive: [13] | [1] | [3] | [7] | [11]

N[C@H](C(=O)O)[C@@H]1CC(Cl)=NO1
active: [13] 2.98 µM
not listed: [2] | [8] | [14] | [15] | [16] | [17]
inactive: all other assays above

Cc1cc(N)c2ccccc2[n+]1CCCCCCCCCC[n+]1c(C)cc(N)c2ccccc21
active: [13] 11.4 µM | [3] 8.11 µM
inactive: [1] | [4] | [10] | [11] | [12]

CC(C)c1ccc2sc3ccccc3c(=O)c2c1
active: [5] 6.11 µM | [10] 30.6 µM | [17] 9.69 µM
not listed: [2] | [6] | [12] | [16]
inactive: all other assays above

CC1=C(/C=C/C(C)=C/C=C/C(C)=C\C(=O)O)C(C)(C)CCC1
active: [13] 68.8 µM | [6] 244 nM
inactive: [8] | [10]

C[S+](C)CCC(N)C(=O)O (stereo not drawn)
not listed: [2] | [11] | [14] | [15] | [16] | [17]
inactive: all other assays above

CCOc1cc(CC(=O)N[C@@H](CC(C)C)c2ccccc2N2CCCCC2)ccc1C(=O)O
inactive: [13] | [1] | [3] | [8] | [9] | [10] | [11]

CC1CCCC(C)N1NC(=O)c1ccc(Cl)c(S(N)(=O)=O)c1 (stereo not drawn)
not listed: [13] | [14] | [15] | [16] | [17]
inactive: all other assays above
